Measured values as given in the supplement of paper PMC10849652.
About 7,900 targets were measured; listed, in parts, are those with a hit and a random draw of the rest. About 0.6% of all pairs of compound and target were hits. Values without a mark were called inactive.

Columns and labels:
Assay in all cases: log2 fold change, soluble protein after heating vs DMSO (PISA); higher = thermal stabilisation; K562 cells, 10 uM, 30 min; active = over 0.2 and 3.5 SD of the protein, either way, in both replicates (recomputed)
[1] = compound: CS(=O)(=O)c1ccc(-c2cnc(N)c(C(=O)Nc3ccccc3)n2)cc1
Summary of the method: (§1)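 Aliquots of K562 cells (2×10^6 cells/mL) treated with 10 μM compound for 30 min were heated for 3 min over 48°C-58°C. After pooling and extraction in PBS with 0.5% NP-40 at 4°C, soluble protein from a 21,000xg, 90 min spin was quantified by TMTpro 16plex LC-MS/MS with channel sums equalised. Thermal stability is expressed against control samples, from duplicates, as a log2 fold change.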

[2] = compound: C[C@@H](Oc1cc(-c2cnn(C3CCNCC3)c2)cnc1N)c1c(Cl)ccc(F)c1Cl [crizotinib]
Summary of the method: as §1

[3] = compound: C[C@@H]1COCCN1C2=NC(=NC(=C2)C3(CC3)S(=O)(=O)C)C4=C5C=CNC5=CC=C4
Summary of the method: as §1

[4] = compound: C[C@H](C1=CC=C(C=C1)C(=O)NC2=C3C=CNC3=NC=C2)N
Summary of the method: as §1

[5] = compound: C[C@H](Nc1ncnc2nc[nH]c12)c1cc2cccc(Cl)c2c(=O)n1-c1ccccc1 [duvelisib]
Summary of the method: as §1

[6] = compound: Cc1cc(Nc2cc(CN3CCOCC3)c3nc(C)c(Cc4ccc(Cl)cc4F)n3n2)n[nH]1 [gandotinib]
Summary of the method: as §1

[7] = compound: Cc1cc(Nc2cc(N3CCN(C)CC3)nc(Sc3ccc(NC(=O)C4CC4)cc3)n2)n[nH]1 [tozasertib]
Summary of the method: as §1

[8] = compound: Cc1cc(SCc2sc(-c3ccc(C(F)(F)F)cc3)nc2C)ccc1OCC(=O)O
Summary of the method: as §1

[9] = compound: Cc1ccc(-n2nc(C(C)(C)C)cc2NC(=O)Nc2ccc(OCCN3CCOCC3)c3ccccc23)cc1 [doramapimod]
Summary of the method: as §1

[10] = compound: Cc1ccc(C(=O)N(CCCN)[C@@H](c2nc3cc(Cl)ccc3c(=O)n2Cc2ccccc2)C(C)C)cc1 [ispinesib]
Summary of the method: as §1

[11] = compound: Cc1ccc(NC(=O)c2ccc(CN3CC[C@H](N(C)C)C3)c(C(F)(F)F)c2)cc1Nc1nccc(-c2cncnc2)n1 [bafetinib]
Summary of the method: as §1

[12] = compound: Cc1cccc(CC(=O)N2CCc3c2ccc(-c2cn(C)c4ncnc(N)c24)c3F)n1
Summary of the method: as §1

[13] = compound: Cc1cn(-c2cc(NC(=O)c3ccc(C)c(Nc4nccc(-c5cccnc5)n4)c3)cc(C(F)(F)F)c2)cn1 [nilotinib]
Summary of the method: as §1

[14] = compound: Cc1nc(Nc2n[nH]c3c2CN(C(=O)N[C@H](CN(C)C)c2ccccc2)C3(C)C)c2sccc2n1
Summary of the method: as §1

[15] = compound: Cc1nc(Nc2ncc(C(=O)Nc3c(C)cccc3Cl)s2)cc(N2CCN(CCO)CC2)n1 [dasatinib]
Summary of the method: as §1

[16] = compound: Cc1ncc(-c2ccnc(Nc3ccc(S(C)(=O)=O)cc3)n2)n1C(C)C
Summary of the method: as §1

[17] = compound: Cn1cc(-c2ccc3c(c2)CCN3C(=O)Cc2cccc(C(F)(F)F)c2)c2c(N)ncnc21
Summary of the method: as §1

[18] = compound: Cn1cc(-c2ccc3nnc(C(F)(F)c4ccc5ncccc5c4)n3n2)cn1
Summary of the method: as §1

[19] = compound: Cn1cncc1[C@@](N)(c1ccc(Cl)cc1)c1ccc2c(c1)c(-c1cccc(Cl)c1)cc(=O)n2C [tipifarnib]
Summary of the method: as §1

[20] = compound: FC(F)(F)c1ccc(/C=C/c2nc(COc3ccc(CCCCn4ccnn4)cc3)co2)cc1 [mubritinib]
Summary of the method: as §1

UniProt O76031, sequence (O76031 whole entry, looked up): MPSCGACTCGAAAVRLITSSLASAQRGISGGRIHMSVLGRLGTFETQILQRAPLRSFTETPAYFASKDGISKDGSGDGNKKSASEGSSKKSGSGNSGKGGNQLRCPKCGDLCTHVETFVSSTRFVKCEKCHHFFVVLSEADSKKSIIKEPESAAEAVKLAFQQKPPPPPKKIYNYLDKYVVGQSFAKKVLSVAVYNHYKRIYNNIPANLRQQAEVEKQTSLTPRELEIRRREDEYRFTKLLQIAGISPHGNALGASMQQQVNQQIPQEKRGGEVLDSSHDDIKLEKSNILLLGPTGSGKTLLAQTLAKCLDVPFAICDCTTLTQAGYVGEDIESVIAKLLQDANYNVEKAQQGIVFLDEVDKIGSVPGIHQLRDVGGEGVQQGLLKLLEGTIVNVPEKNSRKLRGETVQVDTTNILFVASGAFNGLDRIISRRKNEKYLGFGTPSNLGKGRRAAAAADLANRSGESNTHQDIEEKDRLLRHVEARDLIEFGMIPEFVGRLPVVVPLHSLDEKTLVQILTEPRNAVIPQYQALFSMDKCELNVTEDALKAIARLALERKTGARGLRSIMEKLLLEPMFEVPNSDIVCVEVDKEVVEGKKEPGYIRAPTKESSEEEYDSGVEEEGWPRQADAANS
UniProt P35219, sequence (P35219 whole entry, looked up): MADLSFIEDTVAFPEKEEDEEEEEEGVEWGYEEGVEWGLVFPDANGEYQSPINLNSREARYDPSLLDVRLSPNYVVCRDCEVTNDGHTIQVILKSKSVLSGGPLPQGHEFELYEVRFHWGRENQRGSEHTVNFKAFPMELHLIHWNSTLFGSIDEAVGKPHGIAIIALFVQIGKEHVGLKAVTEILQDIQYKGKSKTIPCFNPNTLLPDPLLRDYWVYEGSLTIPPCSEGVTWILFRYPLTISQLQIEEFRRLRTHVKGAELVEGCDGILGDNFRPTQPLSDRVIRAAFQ
UniProt P50750, sequence (P50750 whole entry, looked up): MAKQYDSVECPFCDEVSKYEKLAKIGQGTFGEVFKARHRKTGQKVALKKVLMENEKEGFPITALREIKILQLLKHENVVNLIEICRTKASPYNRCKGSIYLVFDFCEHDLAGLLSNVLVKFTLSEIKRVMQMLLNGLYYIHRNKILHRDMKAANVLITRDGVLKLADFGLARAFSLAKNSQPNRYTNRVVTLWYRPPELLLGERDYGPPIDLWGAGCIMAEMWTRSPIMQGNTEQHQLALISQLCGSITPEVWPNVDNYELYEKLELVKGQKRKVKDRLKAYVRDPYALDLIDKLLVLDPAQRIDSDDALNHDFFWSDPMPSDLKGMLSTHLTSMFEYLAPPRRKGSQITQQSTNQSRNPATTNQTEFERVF
UniProt Q5T5Y3, sequence (Q5T5Y3 whole entry, looked up): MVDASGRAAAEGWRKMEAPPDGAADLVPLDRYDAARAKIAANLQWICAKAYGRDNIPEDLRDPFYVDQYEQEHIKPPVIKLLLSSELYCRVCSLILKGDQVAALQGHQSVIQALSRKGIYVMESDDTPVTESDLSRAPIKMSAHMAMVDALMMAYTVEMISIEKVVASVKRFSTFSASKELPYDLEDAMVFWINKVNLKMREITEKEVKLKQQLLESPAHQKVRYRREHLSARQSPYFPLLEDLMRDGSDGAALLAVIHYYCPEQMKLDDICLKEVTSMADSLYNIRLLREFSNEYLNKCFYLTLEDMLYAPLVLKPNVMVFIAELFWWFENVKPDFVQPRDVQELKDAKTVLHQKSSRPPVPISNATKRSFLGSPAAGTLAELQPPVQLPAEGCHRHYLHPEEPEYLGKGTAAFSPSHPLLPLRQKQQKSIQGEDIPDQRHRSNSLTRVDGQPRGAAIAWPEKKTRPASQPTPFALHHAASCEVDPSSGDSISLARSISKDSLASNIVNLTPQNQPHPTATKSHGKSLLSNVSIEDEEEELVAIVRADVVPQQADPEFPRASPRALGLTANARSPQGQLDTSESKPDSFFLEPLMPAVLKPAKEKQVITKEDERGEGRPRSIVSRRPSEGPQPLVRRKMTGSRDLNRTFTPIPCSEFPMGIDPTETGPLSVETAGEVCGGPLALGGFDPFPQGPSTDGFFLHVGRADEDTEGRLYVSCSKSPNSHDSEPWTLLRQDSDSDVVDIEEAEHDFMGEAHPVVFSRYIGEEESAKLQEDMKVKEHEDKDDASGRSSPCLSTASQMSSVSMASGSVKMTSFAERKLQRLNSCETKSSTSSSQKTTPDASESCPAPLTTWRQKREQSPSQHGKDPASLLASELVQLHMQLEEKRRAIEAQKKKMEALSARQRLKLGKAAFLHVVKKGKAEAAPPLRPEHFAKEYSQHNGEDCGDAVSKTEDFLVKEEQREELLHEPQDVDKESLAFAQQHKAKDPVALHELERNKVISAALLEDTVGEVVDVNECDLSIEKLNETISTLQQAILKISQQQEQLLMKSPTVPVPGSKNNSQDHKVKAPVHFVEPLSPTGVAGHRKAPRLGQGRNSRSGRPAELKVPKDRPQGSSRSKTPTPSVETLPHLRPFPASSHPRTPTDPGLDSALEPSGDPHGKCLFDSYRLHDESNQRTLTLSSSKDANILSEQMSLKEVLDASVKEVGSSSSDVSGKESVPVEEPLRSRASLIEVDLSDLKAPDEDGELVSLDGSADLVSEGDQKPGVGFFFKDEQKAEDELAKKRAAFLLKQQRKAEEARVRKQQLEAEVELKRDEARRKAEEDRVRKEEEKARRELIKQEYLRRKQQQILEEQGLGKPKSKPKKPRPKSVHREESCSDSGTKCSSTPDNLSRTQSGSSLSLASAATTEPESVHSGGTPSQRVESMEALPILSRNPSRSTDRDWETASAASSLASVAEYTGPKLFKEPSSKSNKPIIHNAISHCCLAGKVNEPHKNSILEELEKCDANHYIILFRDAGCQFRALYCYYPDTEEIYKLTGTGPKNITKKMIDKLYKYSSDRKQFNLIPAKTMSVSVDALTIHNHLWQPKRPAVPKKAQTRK
UniProt Q16740, sequence (Q16740 whole entry, looked up): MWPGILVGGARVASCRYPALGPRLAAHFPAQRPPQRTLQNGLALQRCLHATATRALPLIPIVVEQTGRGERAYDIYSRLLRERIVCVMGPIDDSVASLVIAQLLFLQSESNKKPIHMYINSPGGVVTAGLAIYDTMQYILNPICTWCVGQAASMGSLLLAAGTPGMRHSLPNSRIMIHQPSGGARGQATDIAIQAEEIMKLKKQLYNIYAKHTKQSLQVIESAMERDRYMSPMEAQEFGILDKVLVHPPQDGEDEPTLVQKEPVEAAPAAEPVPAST
UniProt Q13137, sequence (Q13137 whole entry, looked up): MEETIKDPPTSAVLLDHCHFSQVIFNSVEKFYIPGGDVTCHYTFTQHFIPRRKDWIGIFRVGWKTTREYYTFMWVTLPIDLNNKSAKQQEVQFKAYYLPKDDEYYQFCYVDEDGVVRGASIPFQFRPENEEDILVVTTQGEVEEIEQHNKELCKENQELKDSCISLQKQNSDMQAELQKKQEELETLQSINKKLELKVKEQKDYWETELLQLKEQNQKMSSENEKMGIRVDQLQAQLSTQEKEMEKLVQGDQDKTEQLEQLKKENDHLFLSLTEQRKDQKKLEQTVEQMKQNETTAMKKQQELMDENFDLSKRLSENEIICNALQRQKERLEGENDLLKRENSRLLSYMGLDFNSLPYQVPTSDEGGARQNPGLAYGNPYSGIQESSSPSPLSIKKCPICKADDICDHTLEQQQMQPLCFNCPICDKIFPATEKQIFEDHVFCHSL
UniProt P51790, sequence (P51790 whole entry, looked up): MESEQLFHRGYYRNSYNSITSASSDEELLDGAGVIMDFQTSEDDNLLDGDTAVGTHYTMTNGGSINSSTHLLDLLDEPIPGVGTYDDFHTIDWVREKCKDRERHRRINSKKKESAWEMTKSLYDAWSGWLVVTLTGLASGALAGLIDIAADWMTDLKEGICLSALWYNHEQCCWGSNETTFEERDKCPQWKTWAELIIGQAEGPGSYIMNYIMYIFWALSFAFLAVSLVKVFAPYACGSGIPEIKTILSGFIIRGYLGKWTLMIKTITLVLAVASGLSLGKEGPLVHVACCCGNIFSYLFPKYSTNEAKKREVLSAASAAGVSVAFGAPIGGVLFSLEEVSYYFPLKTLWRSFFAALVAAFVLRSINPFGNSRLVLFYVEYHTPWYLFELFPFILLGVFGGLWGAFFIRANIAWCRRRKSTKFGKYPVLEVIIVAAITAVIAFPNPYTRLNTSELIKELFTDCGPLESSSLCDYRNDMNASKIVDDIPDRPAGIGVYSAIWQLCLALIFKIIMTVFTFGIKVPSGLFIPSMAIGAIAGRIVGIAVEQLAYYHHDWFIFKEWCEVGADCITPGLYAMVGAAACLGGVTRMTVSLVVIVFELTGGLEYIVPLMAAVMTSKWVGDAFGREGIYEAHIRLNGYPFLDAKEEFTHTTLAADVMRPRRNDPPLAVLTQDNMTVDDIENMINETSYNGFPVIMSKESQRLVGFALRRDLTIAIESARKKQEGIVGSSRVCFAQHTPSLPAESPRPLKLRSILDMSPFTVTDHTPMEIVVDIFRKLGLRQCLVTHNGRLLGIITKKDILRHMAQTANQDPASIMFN

| Target | log2 fold change [1] | log2 fold change [2] | log2 fold change [3] | log2 fold change [4] | log2 fold change [5] | log2 fold change [6] | log2 fold change [7] | log2 fold change [8] | log2 fold change [9] | log2 fold change [10] | log2 fold change [11] | log2 fold change [12] | log2 fold change [13] | log2 fold change [14] | log2 fold change [15] | log2 fold change [16] | log2 fold change [17] | log2 fold change [18] | log2 fold change [19] | log2 fold change [20] |
| --- | --- | --- | --- | --- | --- | --- | --- | --- | --- | --- | --- | --- | --- | --- | --- | --- | --- | --- | --- | --- |
| CA8 (UniProt P35219) | 0.003 | -0.008 | 0.117 | -0.06 | 0.1 | -0.064 | 0.122 | 0.096 | -0.066 | 0.103 | -0.042 | 0.079 | 0.006 | -0.017 | -0.187 | -0.01 | 0.083 | -0.063 | -0.064 | 0.06 |
| CAMSAP1 isoform 3 (UniProt Q5T5Y3) | 0.05 | -0.11 | 0.073 | 0.041 | -0.019 | -0.039 | -0.04 | 0.02 | 0.008 | -0.124 | -0.019 | -0.05 | 0.043 | -0.061 | -0.144 | -0.055 | 0.091 | -0.021 | -0.132 | -0.005 |
| CLPX (UniProt O76031) | 0.061 | 0.291 (active) | 0.027 | 0.004 | 0.004 | 0.003 | -0.012 | -0.05 | -0.002 | 0.018 | 0.008 | -0.074 | -0.006 | 0.042 | 0.006 | -0.019 | -0.012 | 0.032 | 0.052 | -0.048 |
| CDK9 isoform 2 (UniProt P50750) | -0.017 | -0.103 | -0.075 | 0.189 | -0.076 | -0.054 | -0.031 | 0.03 | 0.066 | -0.013 | 0.039 | 0.108 | -0.045 | -0.059 | -0.011 | 0.22 | -0.091 | -0.013 | 0.068 | -0.067 |
| CLPP (UniProt Q16740) | 0.05 | 0.348 (active) | 0.058 | -0.025 | 0.006 | 0.008 | -0.02 | 0.017 | 0.003 | 0.105 | 0.025 | -0.045 | 0.022 | 0.005 | 0.063 | -0.016 | 0.115 | 0.02 | 0.003 | 0.004 |
| CALCOCO2 isoform 4 (UniProt Q13137) | 0.026 | -0.355 (active) | -0.106 | 0.024 | 0.042 | 0.071 | 0.115 | -0.037 | -0.002 | -0.262 | -0.647 (active) | -0.061 | -0.039 | 0.038 | 0.01 | 0.1 | -0.013 | -0.035 | -0.015 | -0.025 |
| CNTN4 (UniProt Q8IWV2) | -0.03 | 0.064 | 0.148 | -0.099 | 0.102 | 0.144 | -0.051 | -0.087 | -0.095 | -0.046 | -0.109 | 0.008 | 0.06 | 0.01 | 0.003 | -0.13 | 0.131 | 0.032 | -0.097 | 0.224 |
| CLCN3 isoform 2 (UniProt P51790) | -0.008 | -0.074 | 0.09 | -0.142 | 0.015 | 0.02 | 0.002 | -0.011 | 0.009 | -0.25 | -0.044 | 0.076 | -0.016 | 0.034 | 0.027 | 0.017 | 0.017 | 0.027 | 0.004 | -0.004 |
